Experimental data as given in PubChem BioAssay (NCATS).
Records with an inconclusive call do not appear. Calls of active or inactive are those of the source. Unless noted, calls come from the whole dose curve; as a rule, active = well fitted cell-killing curve with a large enough effect; inconclusive = small, poorly fitted or top-dose-only effect; inactive = flat fitted curve, though single readings scatter.

Assays:
[1] = Cell Viability - LYMP2-025 (AID 976); note: series mostly up to about 92 µM
Method in brief: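 Cytotoxicity read as loss of intracellular ATP (luciferase luminescence) after 24 h compound treatment at 37 C. Uses LYMP2-025 lymphoblastoid cells in 1536-well format; Hill-equation modelling gives AC50; tetraoctylammonium bromide as positive control.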

[2] = Cell Viability - LYMP2-002 (AID 977); note: series mostly up to about 92 µM
Method in brief: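 In this qHTS viability screen, 2500 human lymphoblastoid cells per well receive compound for 24 hr at 37 C, and luciferase-based ATP luminescence gives the viability signal. Tetraoctylammonium bromide serves as positive control.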

[3] = Cell Viability - LYMP2-006 (AID 978); note: series mostly up to about 92 µM; nearly all actives have a fitted effect of over 60% in size
Method in brief: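 qHTS, 1536-well; 2500 cells/well, 5 hr 37 C; cpd 24 hr 37 C; CellTiter-Glo 30 min RT; luminescence. Tetraoctylammonium bromide pos. ctrl. AC50 via Hill eqn.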

[4] = Cell Viability - LYMP2-007 (AID 979);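 note: cells exposed to compound for 24 h before reading; nearly all actives have a fitted effect of over 60% in size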
Method in brief: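 AC50 values come from Hill-equation fits of luminescent intracellular ATP (CellTiter-Glo, 30 min, room temperature) following 24 h compound exposure at 37 C. Cells: LYMP2-007 lymphoblastoid line, 2500 per well, in complete culture medium.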

[5] = Cell Viability - LYMP2-008 (AID 980); note: nearly all actives have a fitted effect of over 60% in size
Method in brief: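 Cytotoxicity determined from ATP-dependent luciferase luminescence (CellTiter-Glo) following 24 h compound exposure of human lymphoblastoid LYMP2-008 cells at 37 C. Concentration-response data fitted to the Hill equation to give AC50.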

[6] = Cell Viability - LYMP2-010 (AID 981); note: nearly all actives have a fitted effect of over 55% in size
Method in brief: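 CellTiter-Glo ATP luminescence measured cytotoxicity after 24 h compound exposure at 37 C. LYMP2-010 cells were seeded at 2500/well, with tetraoctylammonium bromide as control; concentration-response curves gave AC50 values by the Hill equation.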

[7] = Cell Viability - LYMP2-012 (AID 982);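 note: cellular ATP by luciferase luminescence where a drop means cytotoxicity; cells exposed to compound for one day before reading; nearly all actives have a fitted effect of over 55% in size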
[8] = Cell Viability - LYMP2-014 (AID 983); note: series mostly up to about 92 µM; nearly all actives have a fitted effect of over 50% in size
Method in brief: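 Intracellular ATP loss, read by luciferase luminescence, measures acute cytotoxicity after 24 h compound exposure of lymphoblastoid LYMP2-014 cells (2500/well, 37 C). Concentration-response data fitted to the Hill equation for AC50.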

[9] = Cell Viability - LYMP2-016 (AID 984); note: nearly all actives have a fitted effect of over 55% in size
Method in brief: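 qHTS, 1536-well: 2500 LYMP2-016 cells/well, 5 hr 37 C, compound added, 24 hr 37 C, CellTiter-Glo 30 min RT, luminescence. Tetraoctylammonium bromide positive control. AC50 via Hill fit.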

[10] = Cell Viability - LYMP2-018 (AID 985); note: nearly all actives have a fitted effect of over 50% in size
Method in brief: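 Viability read as CellTiter-Glo luminescence (cellular ATP) after 24 hr compound exposure at 37 C of 2500 LYMP2-018 lymphoblastoid cells/well, pre-plated 5 hr. Hill-equation modelling gave AC50.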

[11] = Cell Viability - LYMP2-020 (AID 986); note: series mostly up to about 92 µM; nearly all actives have a fitted effect of over 55% in size
Method in brief: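 Cytotoxicity in qHTS format: luminescent ATP readout from CellTiter-Glo after 24 h compound exposure at 37 C in complete medium. LYMP2-020 lymphoblastoid cells were seeded at 2500/well; concentration-response data fitted to the Hill equation for AC50.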

[12] = Cell Viability - LYMP2-024 (AID 988); note: nearly all actives have a fitted effect of over 60% in size
Method in brief: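 Cytotoxicity was taken as a decrease in ATP (CellTiter-Glo luminescence) after 24 hr compound exposure at 37 C of LYMP2-024 lymphoblastoid cells, 2500 cells/well. Concentration-response data were fitted to the Hill equation to give AC50.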

[13] = Cell Viability - LYMP2-026 (AID 989); note: nearly all actives have a fitted effect of over 50% in size
Method in brief: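 Cytotoxicity read as ATP-dependent luminescence (CellTiter-Glo, 30 min room temperature) after 24 h compound treatment at 37 C. LYMP2-026 lymphoblastoid line seeded at 2500 cells/well; AC50 derived by standard Hill equation.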

[14] = Cell Viability - LYMP1-002 - Assay at 24 hr (AID 993)
Method in brief: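 qHTS cytotoxicity at 24 h: CellTiter-Glo ATP luminescence in lymphoblastoid line LYMP1-002 incubated with compound at 37 °C. Concentration-response modeled with the Hill equation for AC50; tetraoctylammonium bromide served as positive control.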

[15] = qHTS Assay for Identification of Small Molecule Inducers of Hypoxia Response (AID 2120; active = well fitted curve in the direction sought with a large enough effect in the signal ratio, with a control signal flat, not every such curve was filed as active; the % refers to the signal ratio)
Method in brief: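 Reporter induction read as the CCF4 blue/green (460nm/530nm) emission ratio after 2.5 h dye loading at room temperature. ME-180 HRE-beta-lactamase cells received titrated compounds for 17 h at 37 degrees Celsius; AC50 values derived.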

[16] = molecular target: Estrogen receptor (Homo sapiens) (UniProt P03372); test: qHTS assay for small molecule antagonists of estrogen receptor alpha signaling (AID 588513; active = well fitted curve in the direction sought with a large enough effect in the signal ratio, with a control signal flat, not every such curve was filed as active; the % refers to the signal ratio)
Method in brief: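 Beta-lactamase reporter, antagonist mode, HEK 293 GripTite cells; 0.5nM E2 stimulus, 18 h, 37 C; CCF4 dye 2 h RT; fluorescence. IC50 and efficacy from Hill fits, normalized to E2 and DMSO.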

[17] = molecular target: Estrogen receptor (Homo sapiens) (UniProt P03372); test: qHTS assay for small molecule agonists of estrogen receptor alpha signaling (AID 588514; calls by dose curve; note: nearly all actives have a fitted effect of over 70% in size)
Method in brief: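 EC50 and efficacy came from Hill fits of beta-lactamase reporter signal (CCF4 dye, 2 h at room temperature) scaled between DMSO and 20 nM 17-beta-estradiol. Agonist mode: HEK293 ER-alpha-UAS-bla cells in charcoal/dextran-stripped serum medium, 18 h compound exposure at 37 C.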

[18] = Cell Viability - LYMP2-022 (AID 987); note: nearly all actives have a fitted effect of over 55% in size
Method in brief: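 Cytotoxicity read as decreased cellular ATP (CellTiter-Glo luminescence, 30 min room temperature) after 24 hours compound exposure of 2500 lymphoblastoid LYMP2-022 cells/well at 37 C. Concentration-response data fitted with standard Hill equation for AC50.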

[19] = Cell Viability - LYMP1-002 - Assay at 40 hr (AID 994); note: nearly all actives have a fitted effect of over 60% in size
Method in brief: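 Cytotoxicity was read as loss of cellular ATP (CellTiter-Glo luminescence) after 40 hr compound exposure at 37 C of 2500 LYMP1-002 lymphoblastoid cells per well. Concentration-response data were fitted with the standard Hill equation to give AC50.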

Measured: Potency

Sequence of Estrogen receptor (Homo sapiens) (P03372 whole entry, looked up): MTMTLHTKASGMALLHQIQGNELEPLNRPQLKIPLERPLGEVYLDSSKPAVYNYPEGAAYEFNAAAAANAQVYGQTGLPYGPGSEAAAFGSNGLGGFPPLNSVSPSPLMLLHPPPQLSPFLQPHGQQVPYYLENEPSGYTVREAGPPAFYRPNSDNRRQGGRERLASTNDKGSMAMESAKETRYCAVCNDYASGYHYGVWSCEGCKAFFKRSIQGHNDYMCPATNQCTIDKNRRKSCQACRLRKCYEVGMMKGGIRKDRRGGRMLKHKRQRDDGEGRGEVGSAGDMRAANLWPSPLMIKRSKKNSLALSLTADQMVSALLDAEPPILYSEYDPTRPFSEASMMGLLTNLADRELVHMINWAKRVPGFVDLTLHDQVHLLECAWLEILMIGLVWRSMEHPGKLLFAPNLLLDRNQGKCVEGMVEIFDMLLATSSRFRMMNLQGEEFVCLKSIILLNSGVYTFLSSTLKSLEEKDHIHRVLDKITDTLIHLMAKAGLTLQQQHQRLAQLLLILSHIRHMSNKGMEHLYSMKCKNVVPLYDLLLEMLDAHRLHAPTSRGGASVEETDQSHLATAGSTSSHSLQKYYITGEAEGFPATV

CC(=O)Nc1ccccc1C
not listed: [18] | [19]
inactive: all other assays above

CCCCCCCCC/C=C/CC1CC(=O)OC1=O (stereo unspecified)
not listed: [10] | [19]
inactive: all other assays above

CC(C)N=C=NC(C)C
not listed: [10]
inactive: all other assays above

O=C(Cl)c1cccc([N+](=O)[O-])c1
not listed: [10] | [19]
inactive: all other assays above

CC(=O)Nc1ccc(C)cc1
not listed: [9] | [18]
inactive: all other assays above

CC(C)Nc1ccccc1
not listed: [18]
inactive: all other assays above

O=P(O)(OCc1ccccc1)OCc1ccccc1
not listed: [10]
inactive: all other assays above

CC(=O)Nc1cccc(N)c1
not listed: [9]
inactive: all other assays above

CC(C)=C1CCC(C)CC1=O (stereo unspecified)
not listed: [9] | [12]
inactive: all other assays above

O=C(O)c1ccc(Cl)cc1Cl
not listed: [10] | [14] | [18]
inactive: all other assays above

Nc1nc2ccccc2[nH]1
inactive: all assays above

CCCCC(CC)COCC1CO1 (stereo unspecified)
not listed: [14]
inactive: all other assays above

CC(=O)c1nccs1
not listed: [3] | [10] | [13] | [14] | [18]
inactive: all other assays above

CC(C)=CCC/C(C)=C/C=O
not listed: [6]
inactive: all other assays above

CN(C)CCCNCCCN
not listed: [3] | [6] | [7]
inactive: all other assays above

CC(C)(c1cc(Br)c(OCC(Br)CBr)c(Br)c1)c1cc(Br)c(OCC(Br)CBr)c(Br)c1 (stereo unspecified)
not listed: [4]
inactive: all other assays above
